Reference: PubChem BioAssay (NCATS)
Values joined by “and” are separate entries in the source; they are usually repeats but may differ in a detail not shown here. Equal entries are not always repeated. Results filed as inconclusive are left out. Entries that show only a call come without a potency. Active and inactive are the calls of the source. Calls come from the whole dose curve; as a rule, active = well fitted curve in the direction sought with a large enough effect; inconclusive = small, poorly fitted or top-dose-only effect, or another doubt; inactive = no such curve, though single readings can be large; an effect the other way counts as inactive or inconclusive.

Key:
[1] = target: Nicotinamide N-methyltransferase (Homo sapiens) (UniProt P40261); assay: Confirmatory Screen for Target Class Profiling of Small Molecule Inhibitors of Methyltransferases (AID 1745852); details: MTase-Glo luminescence, SAH detection, recombinant enzyme; measured here: NNMT max response; stronger effect = lower value
Nicotinamide N-methyltransferase (Homo sapiens), sequence (P40261 whole entry, looked up): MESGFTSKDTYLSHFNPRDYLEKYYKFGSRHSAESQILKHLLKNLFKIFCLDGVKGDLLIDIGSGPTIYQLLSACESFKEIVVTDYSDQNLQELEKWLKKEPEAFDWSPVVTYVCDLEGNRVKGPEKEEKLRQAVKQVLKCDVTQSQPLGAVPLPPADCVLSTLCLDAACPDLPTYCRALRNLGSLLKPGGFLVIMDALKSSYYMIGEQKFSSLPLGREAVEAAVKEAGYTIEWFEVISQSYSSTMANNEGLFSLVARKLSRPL

[2] = target: Phenylethanolamine N-methyltransferase (Homo sapiens) (UniProt P11086); assay: as above; details: MTase-Glo luminescence, SAH detection, recombinant enzyme; measured here: PNMT max response; stronger effect = lower value
Phenylethanolamine N-methyltransferase (Homo sapiens), sequence (P11086 whole entry, looked up): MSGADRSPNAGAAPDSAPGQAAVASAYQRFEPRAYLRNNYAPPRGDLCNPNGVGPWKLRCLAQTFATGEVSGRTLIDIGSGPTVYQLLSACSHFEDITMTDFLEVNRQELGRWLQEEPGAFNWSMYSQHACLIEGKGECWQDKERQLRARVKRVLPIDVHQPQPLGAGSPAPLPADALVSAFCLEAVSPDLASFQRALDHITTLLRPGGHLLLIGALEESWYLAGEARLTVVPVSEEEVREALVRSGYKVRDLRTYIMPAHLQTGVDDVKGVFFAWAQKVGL

[3] = NCATS anti-infectives library activity on HEK293 viability as a counter-qHTS vs the C. elegans viability qHTS (AID 1745854); details: HEK293 viability counter-screen; series mostly up to 41.8 µM;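 note: HEK293 cells exposed to compounds for 24 hr before the viability read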
Method in brief: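 Compound titrations (final up to 41.7 uM) were incubated with HEK293 cells for 24 hr at 37C under 5% CO2. Viable cells were quantified with CellTiter-Glo after 10 min at ambient temperature.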

[4] = target: Glutathione peroxidase 1 (Homo sapiens) (UniProt P07203); assay: Primary qHTS Assay for Inhibitors of Recombinant Selenoprotein Glutathione Peroxidase 1 (GPX1) (AID 1845191); details: recombinant GPX1, GR-coupled NADPH fluorescence, 15 min; series mostly up to 48.8 µM; note: nearly all actives have a fitted effect of over 65% in size; note: potency is the fitted concentration of half-maximal effect
Glutathione peroxidase 1 (Homo sapiens), sequence (P07203 whole entry, looked up): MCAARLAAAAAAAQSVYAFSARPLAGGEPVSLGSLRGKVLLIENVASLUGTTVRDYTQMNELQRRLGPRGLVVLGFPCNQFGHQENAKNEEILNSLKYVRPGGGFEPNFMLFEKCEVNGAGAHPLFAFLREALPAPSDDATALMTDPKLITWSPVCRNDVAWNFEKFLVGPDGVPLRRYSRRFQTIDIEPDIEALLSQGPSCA
Method in brief: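 GPX1 10 nM, GR 100 nM, GSH 1 mM, NADPH 0.5 mM, CHP 0.5 mM (final). 30-min cpd preincubation, RT. Ex340/Em450 read t=0, t=15 min.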

[5] = Primary fluorescence-based thiol-reactive (MSTI) qHTS assay for identification of artifact compounds. (AID 1845221); details: MSTI thiol-reactivity probe, 1 h; series mostly up to 53.8 µM; note: nearly all actives have a fitted effect of over 65% in size; note: potency is the fitted concentration of half-maximal effect;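 for activity change, negative = thiol reactive: thiol-reactive compounds lower the probe fluorescence signal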
Method in brief: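 A multi-concentration qHTS design tested compounds against 4 uM MSTI, pH 7.4 phosphate-buffered saline. Plates were protected from light for 1 h at room temperature before imaging fluorescence.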

[6] = tested on: Nanoluciferase (engineered Oplophorus gracilirostris luciferase); assay: Primary Nanoluciferase (NLuc) qHTS assay for identification of artifact compounds. (AID 1845222); details: NLuc-conditioned medium, Nano-Glo luminescence, 5 min; series mostly up to 54.1 µM;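 note: NLuc secreted into diluted conditioned medium of S16 cells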
Method in brief: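 Using secreted nanoluciferase in S16 culture medium (0.22 um filtered, 1:55 dilution), compounds were preincubated 15 min at RT. Signal was generated with Nano-Glo reagent (1:100) over 5 min.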

[7] = target: Phospholipid hydroperoxide glutathione peroxidase GPX4 (Homo sapiens) (UniProt P36969); assay: Primary qHTS Assay for Inhibitors of Recombinant Selenoprotein Glutathione Peroxidase 4 (GPX4) (AID 1845192); details: recombinant GPX4, GR-coupled NADPH fluorescence, 15 min; series mostly up to 50 µM; note: nearly all actives have a fitted effect of over 65% in size; note: potency is the fitted concentration of half-maximal effect
Phospholipid hydroperoxide glutathione peroxidase GPX4 (Homo sapiens), sequence (P36969 whole entry, looked up): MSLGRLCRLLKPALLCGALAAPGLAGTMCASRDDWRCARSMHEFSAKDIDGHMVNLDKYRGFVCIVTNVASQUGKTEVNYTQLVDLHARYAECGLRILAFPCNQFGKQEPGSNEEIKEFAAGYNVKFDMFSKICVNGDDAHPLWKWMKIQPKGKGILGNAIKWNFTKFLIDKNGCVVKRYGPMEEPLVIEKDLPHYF
Method in brief: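 qHTS, GR-coupled: GPX4 200 nM + cpd 30 min RT → GSH 1 mM, NADPH 0.5 mM, GR 100 nM → CHP 0.5 mM start; fluor 340/450 at t0 and t15 min; no-enzyme wells as control.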

[8] = target: Luciferin 4-monooxygenase (Photinus pyralis) (UniProt P08659); assay: Primary firefly luciferase (FLuc) qHTS assay for identification of artifact compounds. (AID 1845220); details: purified firefly luciferase, luminescence, 5 min; series mostly up to 54.1 µM; note: nearly all actives have a fitted effect of over 60% in size
Method in brief: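 In this counter-screen for luciferase artifacts, test compounds met substrate (10 uM each luciferin and ATP) before 10 nM enzyme started the reaction. Light output was measured 5 min later.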

Cc1coc2c1C(=O)C(=O)c1c-2ccc2c1CCCC2(C)C
activity [1]: -48.9%
activity [2]: -37.9%
Potency [3]: inactive
Potency [4]: inactive
Potency [5]: 1.34 µM (active)
Potency [6]: inactive

CCS(=O)(=O)c1cccc(-c2cc(C(=O)NC3CCN(C)CC3)c(C)c3[nH]c4ncc(C)cc4c23)c1
activity [1]: -55.9% and -55.5%
activity [2]: -15.8% and -17.5%
Potency [4]: inactive
Potency [7]: inactive
Potency [8]: inactive
Potency [5]: inactive
Potency [6]: inactive

CC(C)c1cc(-c2n[nH]c(=O)n2-c2ccc3c(ccn3C)c2)c(O)cc1O
activity [1]: -33.4%
activity [2]: -21.8%
Potency [4]: inactive
Potency [7]: inactive
Potency [8]: inactive
Potency [5]: inactive
Potency [6]: inactive

COc1cc(C(=O)NS(=O)(=O)c2ccccc2C)ccc1Cc1cn(C)c2ccc(NC(=O)OC3CCCC3)cc12
Potency [4]: inactive
Potency [7]: 9.04 µM (active)

CC(C)(C)c1cc(C(C)(C)C)c(NC(=O)c2c[nH]c3ccccc3c2=O)cc1O
Potency [4]: inactive
Potency [7]: 17.8 µM (active)

NC(=O)c1cccc2cn(-c3ccc([C@@H]4CCCNC4)cc3)nc12
Potency [3]: inactive
Potency [4]: 18.3 µM (active) and 22.7 µM (active)
Potency [7]: 16.1 µM (active)
Potency [8]: inactive
Potency [5]: inactive
Potency [6]: inactive

CC(C)(C)OC(=O)Nc1ccc(-c2cc(C(=O)NCCCCCCC(=O)NO)no2)cc1
Potency [3]: inactive
Potency [4]: inactive
Potency [7]: inactive

COc1ccc(-n2nc(C(N)=O)c3c2C(=O)N(c2ccc(N4CCCCC4=O)cc2)CC3)cc1
Potency [3]: inactive
Potency [4]: inactive
Potency [7]: inactive
Potency [8]: inactive
Potency [5]: inactive
Potency [6]: inactive

CCN(CC)CCCCNc1ncc2cc(-c3cc(OC)cc(OC)c3)c(NC(=O)NC(C)(C)C)nc2n1
Potency [4]: inactive
Potency [7]: inactive

COc1c(OCCCN2CCOCC2)ccc2c3n(c(=NC(=O)c4cnc(N)nc4)nc12)CCN3
activity, negative = inhibition [4]: -31.4% [at 9.52 µM] (inactive) and 3.3% [at 9.52 µM] (inactive)
outcome [4]: inactive [at 9.52 µM]
activity change, negative = inhibition [7]: -4.71% [at 9.73 µM] (inactive) and -19.4% [at 9.73 µM] (inactive)
outcome [7]: inactive [at 9.73 µM]
activity change, negative = inhibition [8]: -4.27% [at 11.6 µM] (inactive)
activity change, negative = thiol reactive [5]: 32.5% [at 11.5 µM] (inactive)
activity, negative = inhibition [6]: 0.183% [at 11.6 µM] (inactive)

O=C(CCCCCCNC(=O)c1cnc(N(c2ccccc2)c2ccccc2)nc1)NO
Potency [3]: inactive
Potency [4]: inactive
Potency [7]: inactive
Potency [8]: inactive
Potency [5]: inactive
Potency [6]: inactive
